From the supplement of paper PMC10338343 come the findings set out here.

± gives the standard deviation.
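Further: 1 nM active piRISC with 0.1 nM target library at 33 °C single turnover.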

The subject of the first assay is MILI (PIWIL2) piRISC loaded with L1MC piRNA (26 nt). Kind of assay: pre-steady-state target cleavage rate (min^-1); guide: L1MC piRNA 5'p-UAACUAAAUACUAUGCAAGCUGUAGG; MIWI and MILI are mouse PIWI proteins and EfPiwi is from a freshwater sponge; tags in brackets are library labels; higher = faster piRNA-guided slicing of the target. The settings on record: auxiliary factor: 500 nM mouse GTSF1. The method, boiled down:
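At 33 °C in HEPES–potassium acetate buffer, a transcribed, DNA-blocked target RNA library […] was exposed for 0–8 or 0–960 min to 1 nM active affinity-purified piRISC carrying a single synthetic guide, with or without 500 nM GTSF1 partner protein. Uncleaved targets were sequenced and normalised to depth and to weakly complementary targets. With three trials pooled and k3 capped at 0.0001 min^-1, a burst-and-steady-state fit produced the pre-steady-state cleavage rate.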
With UCCUGGUACAGCUUGCAUAGUUUUUAGAAA, the “pre-steady-state target cleavage rate” value is 0.0221 ± 0.011. Same read-out and setting: the result for UCCUGGAUGUCGAACGUUAGUAUUUAGUA reads less than 0.0001. The same measure, in the same setting: the result for UCCUGGAUGAGCUUGCAUAGUCAUUUAGUUA reads 0.00477 ± 0.0039; that for UCCUGGAUGUCGAUGCAUAGCAUUUAGUUA, 0.0232 ± 0.0085. On the same count and under the same terms, the result for UCCUGCUACAGCUUGCAUACAUUUUAGUUA reads 0.0121 ± 0.0061; that for UCCUGGAUGUGCUUGGUUAGUAUUUAGAAA, 0.00692 ± 0.0045; that for UCCUGGAUGUCCUUGCAAAGUAUUUAGAUA, 0.0324 ± 0.012. On to UCCUGGAUGUCGAUGCAUAGUAUUGUAGUUA, for which the “pre-steady-state target cleavage rate” value is 0.0505 ± 0.016.

In the case of UCCUGGUACAGCUUGCAUAGUAUAUAGAAA, the “pre-steady-state target cleavage rate” value worked out at 0.0845 ± 0.028. On the same count and under the same terms, the same measure for UCCUGGAACUGCUUGCAUAGUAUUUUCAAA: 0.0118 ± 0.0046; for UCCUGGAACAGCUUGCAUACUAUUUAGAAA: 0.0271 ± 0.011. As for UCCUCCUACAGCUUGCUAUGUAUUUACAAA, the “pre-steady-state target cleavage rate” value is 0.00653 ± 0.0036. Regarding UCCUGGAUGUCGAUGCAUAGUAUUUAUUA, the “pre-steady-state target cleavage rate” value is 0.00695 ± 0.0047. The same measure, in the same setting: the result for UCCUGCUACAGCAUGCAUAGUAUUUACAAA reads 0.146 ± 0.043.

For UCCUGGAUCACCUUGCAUAGUAUUUUGUUA, the “pre-steady-state target cleavage rate” value is 0.11 ± 0.027. On the same count and under the same terms, the same measure for UCCUGGAUCAGGUUGCAUAGUAUUUACUUA: 0.117 ± 0.029; for UCCUCCUACACGUUGCAUAGUAUUUUCAAA: 0.0568 ± 0.017; for UCCUGGAACAGGAUGCAUAGUAUUUACAAA: 0.0486 ± 0.017. On to UCCUGGAUGUCGAAGCAUAGUAUUUACGUUA, for which the “pre-steady-state target cleavage rate” value was determined as 0.0359 ± 0.0066. Still for that read-out and setting: the result for UCCUCCUACUCCUUGCAUAGUAUUUACAAA reads 0.0842 ± 0.022. Take UCCUGGAUGUGCUUGCAUAGUCAUUUAGUUA: the “pre-steady-state target cleavage rate” value came out at 0.00678 ± 0.0044. UCCUGCUACACGUUGCAUAGUAUUUACAAA: the “pre-steady-state target cleavage rate” value was determined as 0.0287 ± 0.01. Consider UCCUGGUACAGCUUGCAUAGUAUAAUCAAA, for which the “pre-steady-state target cleavage rate” value came out at 0.0264 ± 0.0091. On to UCCUGGAUGUCGAACGUAUCUAUUUCAGUUA, for which the “pre-steady-state target cleavage rate” value was less than 0.0001. Same read-out and setting: the same measure for UCCUGGUACAGCUUGCAUAGUAAUUACUUA: 0.00729 ± 0.0052; for UCCUGGAUCAGCUUGCAAAGUAUUUAGAAA: 0.0827 ± 0.015; for UCCUGCUACAGCUUCCAUAGUUUUUAGUUA: 0.0226 ± 0.01. Regarding UCCUGGAUCAGCUUGCAUAGAAUUUACUUA, the “pre-steady-state target cleavage rate” value was 0.021 ± 0.0075. Same read-out and setting: the result for UCCUGGAUCAGCUUCGAUAGUAUUUACAAA reads 0.00974 ± 0.005; that for UCCUCCUACAGCAACCAUAGUAUUUAGAAA, 0.0741 ± 0.02; that for UCCUCCUACAGCUUGCAUAGUAAAUAGAAA, 0.0692 ± 0.02. Still for that read-out and setting: the same measure for UCCUGGAUCAGCUUGCAUAGUAUAAUGUAA: 0.0214 ± 0.0079; for UCCUGGAUCAGCUUGCAUAGUAUAAAGAAA: 0.0366 ± 0.01. With UCCUGGAUGAGCUUCGAUAGUAUUUAGUAA, the “pre-steady-state target cleavage rate” value came to 0.0558 ± 0.012.

For the sequence UCCUGGAUGUCCUUGCAUAGUAAAAAGUUA, the “pre-steady-state target cleavage rate” value stood at 0.0137 ± 0.0059.

Staying with this assay, now noted: auxiliary factor: none (no GTSF1).
In the case of UCCUGGAUGUCGUUGCAUAGUGAUUUAGUUA, the “pre-steady-state target cleavage rate” value amounted to 0.0042 ± 0.0032.

UCCUGGAUGUCGAAGCAUACAUUUUAGUUA: the “pre-steady-state target cleavage rate” value was less than 0.0001. Take UCCUGGAUGUCGAACCAUACGUAUUUAGUUA: the “pre-steady-state target cleavage rate” value was less than 0.0001. The same measure, in the same setting: the result for UCCUGGAUGUCGAACGUUAGUAUUUCGUUA reads less than 0.0001.

As for UCCUGGAUGUCGAUGGAUUGUAUUUAGUUA, the “pre-steady-state target cleavage rate” value is less than 0.0001.
